Consider five molecules from PubChem BioAssay.

Calls of active or inactive are those of the source.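 The calls were made as follows, unless noted: active = inhibition of the reporter signal at or above 50%; inactive = inhibition below 50%.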

The nature of experiment [1]: inhibitors of TNFa-induced NFkB p65 translocation, primary screen, imaging, HUVEC, MLSMR starter and 10KST1 sets (AID 438;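 active = inhibition above 20% together with a positive visual image hit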;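 also: compound added about 3h40 before a 20 min TNFalpha stimulation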;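 as to inhibition: signal is the nuclear over cytoplasmic p65 intensity ratio per well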). As to conditions: HUVEC TNFa-induced p65 nuclear translocation; cell count: measured here: nuclei count (cytotoxicity indicator), at 2.08 µM; inhibition: at 2 µM, stronger effect = higher value, 0% TNFa-plus-vehicle, 100% no-TNFa wells.
Experiment [2] is described as follows: inhibitors of mutant huntingtin aggregation, primary screen, imaging, exon1htt(103Q)mCFP cells, high-content imaging (AID 483;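 active = visual image review flags a hit and inhibition of aggregation exceeds 20%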;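 also: compound exposure lasted 3 days before fixation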;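 as to nuclei count: percent of the per-plate median nuclei count of sample wells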). As to conditions: exon1htt(103Q)mCFP cell line, aggregate imaging, at 2 µM; inhibition of aggregation: stronger effect = higher value; nuclei count: measured here: cell count, toxicity.
Experiment [3] in a line: inhibitors of E-selectin induction by TNFa, primary screen, imaging, HUVEC, immunofluorescence, MLSMR starter and 10KST1 sets (AID 487;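 active = visually confirmed hit in the image check and inhibition above 20%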;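 as to inhibition: signal is fraction of cell area covered by stained E-selectin grains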;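 as to nuclei count: 100% = median nuclei count of all wells on the same plate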). The following applies: HUVEC TNFalpha-induced E-selectin immunofluorescence imaging, at 2 µM; inhibition: stronger effect = higher value; nuclei count: measured here: cell number, toxicity.
Experiment [4] is described as follows: DUSP6 inhibitors restoring Erk phosphorylation by chemical complementation, primary imaging in DUSP6-transfected HeLa (AID 609;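 active = compounds giving at least 50% inhibition in the cell-based MKP-3 phosphatase rescue imaging test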;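 as to inhibition: phospho-Erk level distribution per well compared with pooled transfected vehicle control wells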). The following applies: HeLa MKP-3 transfected, phospho-Erk imaging KS statistic, at 10 µM, cells stimulated with TPA for 15 min.
Experiment [5] addresses Dual specificity protein phosphatase 6 (Homo sapiens) (UniProt Q16828). The description is as above. As to conditions: HeLa MKP-3 transfected, phospho-Erk imaging KS statistic; at 10 µM; stronger effect = higher value; cells stimulated with TPA for 15 min.
For experiment [6], the target named is Voltage-gated potassium channel subunit beta-2 (Rattus norvegicus) (UniProt P62483). The experiment is described as follows: KvBeta enzyme negative modulators, primary screen, biochemical, NADPH fluorescence (AID 622;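 active = fluorescence slope higher than the sample average by over 3 SD, cut at about -0.22 in these data, passing the limit was not always enough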;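 also: slope of raw intensity against log time taken from 70 to 1610 s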). As to conditions: recombinant KvBeta, 4-cyanobenzaldehyde reduction, at 10 µM, stronger effect = higher value.
Voltage-gated potassium channel subunit beta-2 (Rattus norvegicus), sequence (P62483 whole entry, looked up): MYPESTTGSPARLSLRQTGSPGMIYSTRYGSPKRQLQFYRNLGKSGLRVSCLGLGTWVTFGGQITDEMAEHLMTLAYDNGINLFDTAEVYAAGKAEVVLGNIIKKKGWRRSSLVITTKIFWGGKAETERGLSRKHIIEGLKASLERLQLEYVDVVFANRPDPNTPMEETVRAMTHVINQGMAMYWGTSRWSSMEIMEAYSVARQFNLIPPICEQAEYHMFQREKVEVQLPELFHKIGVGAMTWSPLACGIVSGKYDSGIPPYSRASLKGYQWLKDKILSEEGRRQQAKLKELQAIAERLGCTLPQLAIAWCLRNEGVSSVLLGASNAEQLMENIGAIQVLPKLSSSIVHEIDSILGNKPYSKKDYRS
Experiment [7] has the same target. The experiment can be described thus: KvBeta positive modulators, primary screen, biochemical, NADPH fluorescence (AID 623;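 active = NADPH fluorescence slope more negative than the mean of all samples by about 3 SD, 99.7% confidence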;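 also: fluorescence intensity change per second fitted from 20 to 320 s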). The following applies: Recombinant KvBeta, NADPH fluorescence decrease slope, 10 min; at 10 µM; stronger effect = lower value.
In experiment [8] the target is Muscarinic acetylcholine receptor M4 (Homo sapiens) (UniProt P08173). The experiment can be described thus: compounds altering M4/GIRK thallium flux, either direction, primary screen, M4 allosteric agonist project, cell-based, HEK293 M4/GIRK, BTC-AM (AID 625;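 active = fluorescence slope after compound addition differing from the mean of all tested samples at 99.7% confidence, mostly higher but some lower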;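 also: thallium influx through GIRK channels coupled to M4 in HEK293 cells with BTC-AM dye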). As to conditions: at 10 µM, actives lie on both sides.
Muscarinic acetylcholine receptor M4 (Homo sapiens), sequence (P08173 whole entry, looked up): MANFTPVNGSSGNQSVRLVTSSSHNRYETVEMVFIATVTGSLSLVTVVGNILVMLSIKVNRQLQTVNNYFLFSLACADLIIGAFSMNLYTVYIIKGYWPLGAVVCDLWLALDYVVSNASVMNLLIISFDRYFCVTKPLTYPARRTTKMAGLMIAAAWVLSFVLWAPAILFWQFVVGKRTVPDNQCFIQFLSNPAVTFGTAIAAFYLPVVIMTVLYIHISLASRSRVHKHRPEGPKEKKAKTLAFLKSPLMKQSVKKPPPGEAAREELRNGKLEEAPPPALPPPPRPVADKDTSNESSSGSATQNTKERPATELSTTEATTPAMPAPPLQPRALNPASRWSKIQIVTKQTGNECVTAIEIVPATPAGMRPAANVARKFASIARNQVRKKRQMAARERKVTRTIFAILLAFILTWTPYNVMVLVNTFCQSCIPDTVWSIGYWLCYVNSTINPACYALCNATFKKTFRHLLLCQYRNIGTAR
The nature of experiment [9]: inhibitors of larval lipid processing in zebrafish, primary screen, whole organism, PED6 fluorescence, gall bladder and intestine (AID 686;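 active = a full or partial loss of lipid-probe fluorescence in the fish gall bladder, intestine or both, judged by eye; inactive = no fluorescence loss, or compound toxic to the fish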;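 also: larvae 5 to 7 days old with five fish per well; signal comes from phospholipase A2 cleavage of quenched PED6 carried via bile; overnight exposure to compound and PED6 before scoring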). The following applies: Zebrafish larvae PED6 lipid processing, fluorescence scoring; screened at 20 µM (by protocol).
Experiment [10] can be described thus: inhibitors of Chlamydomonas gravitaxis, primary screen, whole organism, Chlamydomonas reinhardtii, WT vs cilia-less mutant, absorbance, 96-well (AID 463189;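 active = inhibition at or above 50% relative to wild type and mutant plate controls; inactive = inhibition below 50%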;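 also: 0% = wild type cc124 cells in DMSO and 100% = ciliumless bld1 mutant cells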). As to conditions: OD600 absorbance, 2 days, at 10 µM, stronger effect = higher value.
The nature of experiment [11]: inhibitors of Sendai virus-induced IRF3 signaling, primary screen, TLR/RLR signaling modifier project, cell-based, Sendai virus stimulus, luciferase, 10K MLSCN set (AID 602276;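 active = inhibition at or above 50% at 10 µM; inactive = inhibition below 50%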;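 also: firefly luciferase from ISG56 promoter only with Renilla not read in this screen; 0% = Sendai virus plus DMSO and 100% = medium plus DMSO without virus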). The following applies: HEK293 RL24 IRF3 luciferase reporter, at 10 µM, stronger effect = higher value.
The nature of experiment [12]: inhibitors of poly I:C-induced TLR3 signaling, primary screen, cell-based, poly I:C stimulus, luciferase, 10K MLSCN set (AID 602277). As to conditions: HEK293-TLR3 RL24 IRF3 luciferase reporter, at 10 µM, stronger effect = higher value.
The mark [13] stands for this setting: measured here: cell density z-score.
Setting [14] is: measured here: nuclear c-Myc green intensity z-score.
Setting [15] is: measured here: nuclear pErk red intensity z-score, stronger effect = higher value.

Dual specificity protein phosphatase 6 (Homo sapiens), sequence (Q16828 whole entry, looked up): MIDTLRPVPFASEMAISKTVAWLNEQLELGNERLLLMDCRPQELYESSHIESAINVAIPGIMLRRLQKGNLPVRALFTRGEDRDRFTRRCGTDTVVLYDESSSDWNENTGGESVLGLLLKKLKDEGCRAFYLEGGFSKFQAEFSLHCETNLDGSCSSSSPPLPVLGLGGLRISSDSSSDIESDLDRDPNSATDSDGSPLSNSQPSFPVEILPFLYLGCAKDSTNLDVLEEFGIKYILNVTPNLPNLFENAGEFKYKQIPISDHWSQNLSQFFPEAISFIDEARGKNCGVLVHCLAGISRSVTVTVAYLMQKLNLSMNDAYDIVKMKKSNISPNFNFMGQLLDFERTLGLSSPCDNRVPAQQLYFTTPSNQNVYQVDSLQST

Take `Cc1nc2ccccc2cc1O`: the cell count in [1] stood at 395. In addition, the inhibition in experiment [1] is -0.5% (inactive); in experiment [3], -67% (inactive); in experiment [5] it was 1.42% (inactive); in experiment [10], 53.3% (active); in experiment [11], 17.5% (inactive); in [12], 27.8% (inactive). Further, the inhibition of aggregation in experiment [2] is 21.5% (inactive). Also, the nuclei count is 80.3% in [2] and 103% in experiment [3]. Also, the z-score in experiment [4] (setting [13]) was -0.53; in experiment [4] (setting [14]), -0.624; in [4] (setting [15]) it was 1.27. For the same molecule, the fluorescence slope in experiment [6] was -0.392 (inactive); in experiment [8] it was 0.00432 (inactive). The NADPH fluorescence slope in experiment [7] was -3.6e-05 (inactive). For the same molecule, in experiment [9], the result was inactive.

Take `O=C(OCCCN1CCCC1)C1(c2ccccc2)CCCC1`: the cell count in experiment [1] was found to be 621. The inhibition in experiment [1] was 2.6% (inactive); in [3] it was 39.9% (inactive); in experiment [5] it was 1.04% (inactive); in experiment [10], 91.8% (active); in experiment [11], -13.4% (inactive); in [12], -17.4% (inactive). The inhibition of aggregation in experiment [2] is -0.8% (inactive). In addition, the nuclei count came out at 80.3% in experiment [2] and 126% in experiment [3]. Also, the z-score is -0.268 in experiment [4] (setting [13]), -0.108 in experiment [4] (setting [14]) and -0.136 in [4] (setting [15]). Moreover, the fluorescence slope in experiment [6] was -0.456 (inactive); in experiment [8], 0.00493 (inactive). Moreover, the NADPH fluorescence slope in experiment [7] was -5.5e-05 (inactive). The result in [9] was inactive.

In the case of `OCCNc1ncnc2c1c(-c1ccccc1)c(-c1ccccc1)n2Cc1ccco1`, in experiment [1], the cell count turned out to be 567. In addition, the inhibition in [1] is -6.9% (inactive); in experiment [3] it was 13.3% (inactive); in experiment [5] it was -2.91% (inactive); in experiment [10] it was 46.8% (inactive); in [11] it was 12.3% (inactive); in experiment [12], -0.125% (inactive). In experiment [2], the inhibition of aggregation is 1.6% (inactive). Also, the figures for the nuclei count in [2] and in experiment [3] were 114% and 91.6%, respectively. In addition, the z-score in experiment [4] (setting [13]) is -1.86; in experiment [4] (setting [14]), -1.32; in [4] (setting [15]), -1.52. In addition, the fluorescence slope in experiment [6] was -0.472 (inactive); in experiment [8] it was 0.0047 (inactive). Besides, in [7], the NADPH fluorescence slope is -6.4e-05 (inactive). Further, the result in experiment [9] was inactive.

On to `O=C(NCCN1CCCCC1)c1ccc(=O)oc1`, for which the cell count in experiment [1] was 586. In addition, the inhibition in experiment [1] was -3% (inactive); in [3], -0.3% (inactive); in experiment [5], 4.37% (inactive); in experiment [10], -5.06% (inactive); in experiment [11], 3.93% (inactive); in [12] it was 3.77% (inactive). The inhibition of aggregation in experiment [2] was -8.2% (inactive). Also, the figures for the nuclei count in [2] and in [3] were 90.9% and 130%, respectively. The z-score in experiment [4] (setting [13]) was 0.13; in experiment [4] (setting [14]), 0.819; in experiment [4] (setting [15]) it was -0.401. In addition, the figures for the fluorescence slope in [6] and in experiment [8] were -0.482 (inactive) and 0.00918 (inactive), respectively. Also, the NADPH fluorescence slope in [7] was -5.1e-05 (inactive). Also, the molecule was called inactive in experiment [9].

Turning to `Nn1c(SCC(=O)Nc2ccc3c(c2)OCCO3)nnc1C(F)(F)F`, the cell count in [1] is 598. Also, the inhibition in experiment [1] was 0% (inactive); in experiment [3] it was -26.1% (inactive); in [5] it was 10.9% (inactive); in experiment [10], 11.3% (inactive); in experiment [11], 12.4% (inactive); in experiment [12], 21.3% (inactive). Moreover, the inhibition of aggregation in [2] was -32.9% (inactive). Further, the values for the nuclei count in [2] and in experiment [3] were 105% and 110%, respectively. The values for the z-score in experiment [4] (setting [13]), in experiment [4] (setting [14]) and in experiment [4] (setting [15]) were 0.295, -0.513 and -1.34, respectively. Further, the fluorescence slope was -0.426 (inactive) in experiment [6] and 0.00501 (inactive) in [8]. In experiment [7], the NADPH fluorescence slope was -5.4e-05 (inactive). The call in experiment [9] was inactive.
